# Where “and” joins values, the source holds several entries; their conditions need not be identical. Equal values may be shown once. The whole screen tested about 410,000 compounds, of which about 18,000 (4.4%) were called active. Not shown: some 7% with an inconclusive outcome. Cut-off read from the data, not from the text of the source: active = activity change below about -60%; inconclusive = no clear call, values can overlap the other calls; inactive = above about -39%. What follows is part of a selection rich in actives, with near analogues and random picks from the rest. Where a structure was tested more than once in an assay, its records may differ in their call.
# Experiment: qHTS Assay for inhibitors of the human cytomegalovirus (HCMV)
# Conditions: HFF cells, HCMV-luciferase reporter, 72 h; at 57.5 µM; stronger effect = lower value
# Summary of the method: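 Compounds were evaluated in HFFs infected with an HCMV luciferase reporter virus (MOI 1 PFU/cell). Luciferase in lysates collected 72 h post infection served as the replication measure.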
# % is set by controls: 0 for no effect and ±100 for the full control effect.
row,SMILES,"activity change, negative = inhibition"
1,COc1cc(/C=N/O)cc(Br)c1OS(=O)(=O)c1ccc(C)cc1,-76.2% (active)
2,O=C(Cn1cnc2c(oc3ccccc32)c1=O)Nc1ccc(OC(F)(F)F)cc1,14% (inactive)
3,COc1cccc(NC(=O)Nc2ccc3c(c2)N(C)C(=O)c2ccccc2S3)c1,-33.9% (inactive)
4,CC(C)OP(=O)(OC(C)C)C(Nc1ccccc1)c1cccc([N+](=O)[O-])c1 (stereo unspecified),-30.9% (inactive)
5,COc1ccc(CC(=O)Nc2ccc(-c3nnc(-c4ccc(C)cc4)o3)cc2)cc1,-63.2% (active)
6,Cc1nnc(SCc2cc(=O)c3cc(F)ccc3[nH]2)n1C,17.7% (inactive)
7,O=C(Nc1ccc(Oc2ccccc2)cc1)C1CCN(S(=O)(=O)c2ccc(Cl)cc2)CC1,-10.9% (inactive)
8,Cc1nc2c(c(C)nn2-c2ccccc2)c(C)c1CCC(=O)NCCc1ccc(Cl)cc1,-1.35% (inactive)
9,Cn1c(=O)oc2cc(S(=O)(=O)NCCC(=O)NCc3ccccc3Cl)ccc21,-30.3% (inactive)
10,Cc1ncoc1C(=O)NCCC(c1ccccc1)c1ccccc1,-6.8% (inactive)
11,Cc1onc(-c2c(Cl)cccc2Cl)c1C(=O)c1c[nH]c(C(=O)NC2CC2)c1,16.8% (inactive)
12,COc1ccc(N2CCN(C(=O)c3c(C)oc4nc(C)nc(N5CCCC5)c34)CC2)cc1,18.7% (inactive)
13,Cc1ccc2oc(=O)c3cnn(CC(=O)N4CCN(c5cccc(Cl)c5)CC4)c3c2c1,-2.47% (inactive)
14,CN(C)CCOC(=O)C(c1ccccc1)C1(O)CCCC1 (stereo unspecified),31.9% (inactive)
15,O=C(O)c1ccc2c3c(cccc13)C(=O)N(OS(=O)(=O)c1ccccc1)C2=O,-101% (active)
16,CCCNC(=O)c1ccc(Cn2c(SCC(N)=O)nc3ccccc3c2=O)cc1,4.58% (inactive)
17,COc1ccccc1C(=O)COC(=O)COc1ccc(C#N)cc1,-31.6% (inactive)
18,CCCNS(=O)(=O)c1ccc(CCC(=O)N2CCCC2)cc1,-28.5% (inactive)
19,COc1ccc(-c2cc(C(F)(F)F)nc(S(C)(=O)=O)n2)cc1OC,-98.2% (active)
20,CN(CC(=O)Nc1cccc(C(F)(F)F)c1)S(=O)(=O)c1cccs1,20.2% (inactive)
21,Cc1c(S(=O)(=O)NC(C)c2ccccc2)c(=O)n(C)c(=O)n1C (stereo unspecified),-5.67% (inactive)
22,C#CCN(C[C@H]1[C@H](OC(=O)NC2CCCC2)[C@H](OC(=O)NC2CCCC2)C[C@H]2C(=O)N(c3ccccc3)C(=O)[C@@H]12)S(=O)(=O)c1ccc(C)cc1,-6.21% (inactive)

row,SMILES,"activity change, negative = inhibition"
1,CCC(=O)N(Cc1cc2ccccc2[nH]c1=O)c1ccc(OC)cc1,18.3% (inactive)
2,COC(=O)[C@@]1(C#N)CC(=O)N([C@@H](C)c2ccccc2)[C@H]1c1ccccc1,-35.4% (inactive)
3,O=C(NCC1CCCCC1)NCC1CCCCC1,-74.2% (active)
4,O=[N+]([O-])c1ccc(C=Nc2ccc(Cl)cc2Cl)s1,-103% (active)
5,O=C(CSc1n[nH]c(-c2ccccc2)n1)N1CCCCC1,61.5% (inactive)
6,CC(=O)OC[C@@H]1CN(Cc2ccccc2)C[C@H](n2cnc3c(NCc4ccco4)ncnc32)O1,-0.673% (inactive)
7,Cc1ccc(C)c(CN2C(=O)c3ccccc3S(=O)c3ccc(C(=O)N4CCOCC4)cc32)c1 (stereo unspecified),9.82% (inactive)
8,Cc1ccc(S(=O)(=O)N(C)CC(=O)N2CCc3ccccc32)cc1,-22.7% (inactive)
9,COc1ccc(CCNC(=O)c2ccc(CS(=O)(=O)c3ccc(Br)cc3)o2)cc1OC,-92.4% (active)
10,CCOc1ccc(CCNC(=O)Cn2nc(CC)n3c(cc4sc(CC)cc43)c2=O)cc1OCC,-8.37% (inactive)
11,COc1ccccc1N1CCN(C(=O)c2ccc(NC3=NC4CS(=O)(=O)CC4S3)cc2)CC1 (stereo unspecified),-1.18% (inactive)
12,Cc1nn(-c2ccccc2)c(C)c1NC(=O)COC(=O)c1cc(Cl)ccc1O,9.57% (inactive)
13,O=C(Nc1ccc2nc(SCC(=O)N3CCc4ccccc43)sc2c1)c1ccccc1F,26.3% (inactive)
14,Cn1c(N)c(C(=O)COC(=O)COc2ccc(Cl)cc2)c(=O)n(C)c1=O,-16.9% (inactive)
15,CCN(CC)c1ccc(/C=N/Nc2nc(C)cc(C)n2)c(O)c1,-102% (active)
16,CC1(C)CC(=O)c2cc(OCC(=O)NCC3CCCO3)ccc2O1 (stereo unspecified),55.1% (inactive)
17,COc1ccc(OC)c(NC(=O)C2CCN(S(=O)(=O)c3ccc(C)cc3)CC2)c1,-12.3% (inactive)
18,COc1ccc(/C=C(\C#N)C(=O)OCC(=O)N(C)C2CCS(=O)(=O)C2)cc1 (stereo unspecified),-87.3% (active)
19,COc1ccc(OC)c2sc(N3CCN(C(=O)C4COc5ccccc5O4)CC3)nc12 (stereo unspecified),-1.41% (inactive)
20,O=C1C=CN2CCCC2CC1 (stereo unspecified),-5.48% (inactive)
21,CC1CCCN(Cc2c(O)ccc3c(=O)c(Oc4ccc(C(C)(C)C)cc4)c(C(F)(F)F)oc23)C1 (stereo unspecified),-38.5% (inactive)
22,CC(=O)N1c2ccc(S(=O)(=O)N3CCC(C(=O)NCc4ccc(F)cc4)CC3)cc2CC1C (stereo unspecified),-39.5% (inactive)

row,SMILES,"activity change, negative = inhibition"
1,Cc1ccc2c(C(=O)CN3CCCC3)c(C)[nH]c2c1,-81.5% (active)
2,CC1CCCCN1CC(=O)N1CCCc2c1c(=O)oc1ccc(OCc3ccccc3)cc21 (stereo unspecified),-2.34% (inactive)
3,CN(C)C(CNC(=O)c1cccc(C#N)c1)c1ccco1 (stereo unspecified),-2.12% (inactive)
4,Cc1ccc(Cl)cc1NC(=O)C1CCCN(c2cnccn2)C1 (stereo unspecified),-33.4% (inactive) and -71.5% (active)
5,COc1ccc(-c2nn3c(=O)cc(CN4CCN(C(=O)c5ccc(OC)c(OC)c5)CC4)nc3s2)cc1,-5.09% (inactive)
6,Cc1ccc(C)c(S(=O)(=O)c2nnn3c2nc(N2CCOCC2)c2sccc23)c1,28.6% (inactive)
7,Cc1ccc(C)c(-n2nnnc2SCC(=O)c2c(N)n(C)c(=O)n(C)c2=O)c1,-19.3% (inactive)
8,CN1CCN(CCCNC(=O)c2ccc(/C=C3\Oc4ccccc4N(Cc4ccc(Cl)cc4)C3=O)cc2)CC1,-110% (active)
9,O=C(CSc1cn(CC(=O)N2CCOCC2)c2ccccc12)Nc1ccccc1,19.2% (inactive)
10,Cc1ccc(CS(=O)(=O)c2ncc(Cl)c(C(=O)Nc3nnc(C)s3)n2)cc1,-111% (active)
11,Cc1ccc(-n2ncc3c(=O)n(Cc4cccc(C(F)(F)F)c4)cnc32)cc1C,1.72% (inactive)
12,Cc1ccc(NC(=O)c2cc3cc(C)ccc3n2C)cc1,22.1% (inactive)
13,Cc1nc(Nc2ccccc2F)c2nnn(Cc3ccccc3Cl)c2n1,33.3% (inactive)
14,CCN(CC)c1ccc(NC(=O)CN2CCN(c3ccccn3)CC2)cc1,28.5% (inactive)
15,COc1ccccc1CNC(=O)C(=O)NCC(c1ccco1)S(=O)(=O)c1ccc(F)cc1 (stereo unspecified),-13.4% (inactive)
16,Cn1c(=O)c2c(ncn2CC(=O)Nc2cccc(C(F)(F)F)c2)n(C)c1=O,2.82% (inactive)
17,COc1cc(Cl)c(C)cc1NC(=O)CSc1nnc(CN2CCCC2)o1,-9.81% (inactive)
18,CC1CC(C)CN(C/C=C/c2ccccc2[N+](=O)[O-])C1 (stereo unspecified),71.9% (inactive)
19,Cc1nn(-c2ccccc2)c(C)c1NC(=O)COC(=O)Cc1ccccc1,-13% (inactive)
20,O=C(Nc1ccc2nc(SCC(=O)N3CCCc4ccccc43)sc2c1)c1ccc(Cl)cc1,95.5% (inactive)
21,Cc1ccc(-n2c(SCC(=O)c3ccccc3)nc3c([nH]c4ccccc43)c2=O)cc1,37% (inactive)
22,CC(=O)Nc1cc(-c2cccc(CO)c2)cn2c(-c3cccc(C(F)(F)F)c3)cnc12,71.5% (inactive)

row,SMILES,"activity change, negative = inhibition"
1,CN(Cc1ccccc1)C(=O)c1cn(C)c2ccc(S(=O)(=O)N(C)C3CCCCC3)cc2c1=O,13.4% (inactive)
2,CCOC(=O)C1CCN(C(c2ccc(F)cc2)c2sc3nc(-c4ccco4)nn3c2O)CC1 (stereo unspecified),2.65% (inactive)
3,COc1ccc(NC(=O)CN(C)C(=O)c2cc(C3CC3)nn2-c2ccccc2)cc1,-100% (active)
4,CCOc1ccc(-c2cn(S(=O)(=O)c3cccc4nsnc34)nc2N)cc1,-29.7% (inactive)
5,CCCCNC(=O)CN1C(=O)NC(Cc2ccccc2)(Cc2ccccc2)C1=O,-14.4% (inactive)
6,Cc1ccc(Cn2c(CNC(=O)Cc3cccc(C)c3)nc3cccnc32)cc1,-7.33% (inactive)
7,Cc1cc(=O)n(C)c(=O)n1CCCNc1ccccc1,-33.2% (inactive)
8,CC(C)(C)c1ccc(C(=O)NCc2nnc(SCC(=O)N3CCCc4ccccc43)n2-c2ccccc2)cc1,-18.4% (inactive)
9,Cc1cccc(NC(=O)Cn2nc(-c3ccc(Cl)cc3)c3ccccc3c2=O)c1,-6.04% (inactive)
10,CNP1(NC)=Nc2nn(-c3ccccc3)c(N)c2C(c2ccccc2)=N1,43.5% (inactive)
11,CCN1CCN(c2nc(Nc3cc(OC)ccc3OC)nc(Nc3cc(OC)ccc3OC)n2)CC1,-64.4% (active)
12,COc1cc2c(=O)c(S(=O)(=O)c3ccc(C(C)C)cc3)cn(Cc3ccccc3C)c2cc1OC,23.6% (inactive)
13,Cn1c(N)c(C(=O)COC(=O)c2cnc(Cl)c(Cl)c2)c(=O)n(C)c1=O,-99.9% (active)
14,COc1ccc(C)cc1NC(=O)CSc1nnc2ccc(-c3ccccn3)nn12,-16.1% (inactive)
15,COc1ccccc1CC1(C)C(=O)Nc2ccc(OC(F)(F)F)cc21 (stereo unspecified),-18.7% (inactive)
16,CC(Sc1oc(-c2ccco2)nc1S(=O)(=O)c1ccc(Br)cc1)c1ccccc1 (stereo unspecified),0.136% (inactive)
17,COc1ccc(S(=O)(=O)N(C)C[C@H]2Oc3ccc(NS(=O)(=O)c4cccs4)cc3CC(=O)N([C@H](C)CO)C[C@H]2C)cc1,8.23% (inactive)
18,O=C(COc1ccc(Cl)cc1)Nc1ccccc1OCc1cc(=O)n2ccccc2n1,47.7% (inactive)
19,O=C(c1cccs1)c1cn(CCOc2ccc(Cl)cc2)c2ccccc12,-4.55% (inactive)
20,CSc1ccc(Cl)c(C(=O)OCC(=O)N2CCNC2=O)c1,-17% (inactive)

# Source: PubChem BioAssay AID1259415 (National Center for Advancing Translational Sciences (NCATS), 2018)
